Records with an inconclusive call do not appear. Calls of active or inactive are those of the source. Unless noted, the call rests on the fitted dose curve; in most records, active means well fitted curve in the direction sought with a large enough effect in the repeat runs; inconclusive means weak or mixed curves; inactive means no such curve, though single readings can be large; an effect the other way counts as inactive or inconclusive.
Experiments:
[1] = qHTS assay to identify small molecule agonists of the TGF-beta/Smad signaling pathway - cell viability counter screen (AID 1346829); further: top concentration of the series differs between compounds; nearly all actives have a fitted effect of over 45% in size
Method in brief: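 HEK 293T SBE-bla line, 5 hr compound exposure at 37 C, multiplexed CellTiter-Glo viability read by luminescence.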

[2] = qHTS assay to identify small molecule agonists of the TGF-beta/Smad signaling pathway (AID 1346859; active means well fitted activation curve with a large enough effect in the signal ratio in the repeat runs, not every such curve was filed as active; the % refers to the signal ratio; further: series mostly up to about 77 µM)
Method in brief: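 Stable Smad binding element-beta-lactamase HEK 293T cells; 5 hr compound exposure at 37 C under 5% CO2; 2 hr room-temperature substrate step; fluorescence excited at 405 nm, collected at 460 nm and 530 nm.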

[3] = molecular target: Thyrotropin-releasing hormone receptor (Homo sapiens) (UniProt P34981); test: qHTS assay to identify small molecule antagonists of the thyrotropin-releasing hormone receptor (TRHR) signaling pathway (AID 1346877; active means well fitted inhibition curve with a large enough effect in the repeat runs, not every such curve was filed as active; further: series mostly up to about 51 µM)
Chain of Thyrotropin-releasing hormone receptor (Homo sapiens) (P34981 whole entry, looked up): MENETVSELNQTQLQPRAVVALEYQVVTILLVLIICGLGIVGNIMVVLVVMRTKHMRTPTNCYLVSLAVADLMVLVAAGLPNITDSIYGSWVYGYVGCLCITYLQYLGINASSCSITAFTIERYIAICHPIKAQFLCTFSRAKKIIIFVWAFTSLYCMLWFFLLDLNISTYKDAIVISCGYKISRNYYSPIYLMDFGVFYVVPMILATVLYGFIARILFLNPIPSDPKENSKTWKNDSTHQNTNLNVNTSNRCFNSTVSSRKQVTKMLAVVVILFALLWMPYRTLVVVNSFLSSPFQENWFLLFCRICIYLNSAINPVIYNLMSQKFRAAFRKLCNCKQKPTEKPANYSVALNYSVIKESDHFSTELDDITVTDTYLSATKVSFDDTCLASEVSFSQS
Method in brief: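 Kinetic fluorescence (3 min, 1 s resolution) following stimulation with TRH at 1 nM final; HEK293 cells bearing human TRHR; 5 min compound preincubation at RT; concentration-response over 15 points, triplicates.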

[4] = molecular target: Thyrotropin-releasing hormone receptor (Homo sapiens) (UniProt P34981); test: qHTS assay to identify small molecule agonists of the thyrotropin-releasing hormone receptor (TRHR) signaling pathway (AID 1346891; calls by dose curve;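 further: HEK293 cells expressing TRHR with calcium dye readout; series mostly up to about 58 µM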)
Method in brief: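 In 1536-format, 1500 TRHR-Hek293 cells per well grew 18 h, took up calcium dye for 2 h at 37 °C, received compound, and were read kinetically; 15-point titrations, triplicates.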

[5] = Human pregnane X receptor (PXR) small molecule agonists, qHTS cell viability counter screen (AID 1346977); further: nearly all actives have a fitted effect of over 50% in size
Method in brief: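 Readout is CellTiter-Fluor fluorescence from PXR-Luc HepG2 cells. Plated cells rested 5hr, then were treated with compounds for 24hr at 37C and 5% CO2, with reagent present during the last hour.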

[6] = Caspase-3/7 induction in CHO-K1 cells by small molecules, qHTS cell viability counter screen (AID 1346979); further: nearly all actives have a fitted effect of over 35% in size
Method in brief: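 To flag cytotoxic compounds, treated CHO-K1 wild-type cells were given CellTiter-Fluor at 16hr and read fluorescently after 1hr at 37C; the caspase-3/7 luminescence was measured in these same wells.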

[7] = Caspase-3/7 induction in CHO-K1 cells by small molecules, qHTS assay (AID 1346980); further: nearly all actives have a fitted effect of over 15% in size
Method in brief: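 Wild-type CHO-K1 cells exposed to compounds for 17hr at 37 C, 5% CO2. Caspase-3/7 activity then measured by Caspase-Glo 3/7 luminescence after 30min at room temperature.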

[8] = Caspase-3/7 induction in HepG2 cells by small molecules, qHTS cell viability counter screen (AID 1346981); further: series mostly up to about 92 µM; nearly all actives have a fitted effect of over 30% in size
Method in brief: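 In this quantitative HTS counter screen, compounds delivered in DMSO were left on unmodified HepG2 cells for 16 hr at 37 C. Viability was then determined fluorometrically with CellTiter-Fluor, in parallel with caspase-3/7 induction in the same wells.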

[9] = molecular target: Nuclear receptor subfamily 1 group I member 2 (Homo sapiens) (UniProt O75469); test: Human pregnane X receptor (PXR) small molecule agonists, qHTS assay (AID 1346982); further: nearly all actives have a fitted effect of over 35% in size; further: potency means the concentration at half of the fitted maximal effect
Chain of Nuclear receptor subfamily 1 group I member 2 (Homo sapiens) (O75469 whole entry, looked up): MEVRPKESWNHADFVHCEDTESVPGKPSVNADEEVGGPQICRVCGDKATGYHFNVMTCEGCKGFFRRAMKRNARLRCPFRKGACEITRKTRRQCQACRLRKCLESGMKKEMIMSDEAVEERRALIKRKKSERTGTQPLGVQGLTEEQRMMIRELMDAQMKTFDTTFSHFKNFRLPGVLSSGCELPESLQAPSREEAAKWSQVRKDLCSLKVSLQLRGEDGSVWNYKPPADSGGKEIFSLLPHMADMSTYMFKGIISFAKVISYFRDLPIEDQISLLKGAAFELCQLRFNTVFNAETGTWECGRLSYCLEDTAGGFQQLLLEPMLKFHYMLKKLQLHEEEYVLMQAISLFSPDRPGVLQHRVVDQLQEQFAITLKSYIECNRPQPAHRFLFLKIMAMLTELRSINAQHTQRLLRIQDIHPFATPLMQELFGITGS
Method in brief: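 Reporter HepG2 cells expressing PXR-Luc are cultured in charcoal-stripped FBS (5%), treated with compounds for 24 hr at 37 C, and assayed by ONE-Glo luminescence after 30 min at room temperature.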

[10] = molecular target: Cytochrome P450 1A2 (Homo sapiens) (UniProt P05177); test: Cytochrome P450 Family 1 Subfamily A Member 2 (CYP1A2) small molecule antagonists: luciferase reporter qHTS assay (AID 1671199); further: nearly all actives have a fitted effect of over 50% in size; further: potency means the concentration at half of the fitted maximal effect
Chain of Cytochrome P450 1A2 (Homo sapiens) (P05177 whole entry, looked up): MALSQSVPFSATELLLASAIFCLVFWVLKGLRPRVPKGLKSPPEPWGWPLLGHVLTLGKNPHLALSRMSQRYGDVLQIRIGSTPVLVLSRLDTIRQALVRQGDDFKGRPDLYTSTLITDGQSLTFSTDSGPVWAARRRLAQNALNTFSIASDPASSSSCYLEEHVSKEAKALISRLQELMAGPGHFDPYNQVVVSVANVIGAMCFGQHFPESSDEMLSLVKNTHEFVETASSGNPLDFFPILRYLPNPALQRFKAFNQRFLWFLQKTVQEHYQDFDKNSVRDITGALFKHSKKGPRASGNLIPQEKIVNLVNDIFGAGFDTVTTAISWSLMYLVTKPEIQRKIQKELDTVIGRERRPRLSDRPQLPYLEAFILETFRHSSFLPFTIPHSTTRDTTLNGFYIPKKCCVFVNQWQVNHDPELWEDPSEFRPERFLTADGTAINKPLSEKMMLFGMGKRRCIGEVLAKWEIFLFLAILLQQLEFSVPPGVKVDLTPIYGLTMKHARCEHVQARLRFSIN
Method in brief: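 Steps: enzyme-substrate mix dispensed; test compounds and furafylline control pinned in; 10 min room temperature; NADPH regeneration solution added, 1 h; reaction stopped with luciferin detection reagent; luminescence read after 20 min.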

[11] = molecular target: Voltage-gated inwardly rectifying potassium channel KCNH2 (Homo sapiens) (UniProt Q12809); test: Human Ether-a-go-go-Related Gene (hERG) channel small molecule antagonists: fluorescence cell-based qHTS assay (AID 1671200); further: nearly all actives have a fitted effect of over 50% in size; further: potency means the concentration at half of the fitted maximal effect
Chain of Voltage-gated inwardly rectifying potassium channel KCNH2 (Homo sapiens) (Q12809 whole entry, looked up): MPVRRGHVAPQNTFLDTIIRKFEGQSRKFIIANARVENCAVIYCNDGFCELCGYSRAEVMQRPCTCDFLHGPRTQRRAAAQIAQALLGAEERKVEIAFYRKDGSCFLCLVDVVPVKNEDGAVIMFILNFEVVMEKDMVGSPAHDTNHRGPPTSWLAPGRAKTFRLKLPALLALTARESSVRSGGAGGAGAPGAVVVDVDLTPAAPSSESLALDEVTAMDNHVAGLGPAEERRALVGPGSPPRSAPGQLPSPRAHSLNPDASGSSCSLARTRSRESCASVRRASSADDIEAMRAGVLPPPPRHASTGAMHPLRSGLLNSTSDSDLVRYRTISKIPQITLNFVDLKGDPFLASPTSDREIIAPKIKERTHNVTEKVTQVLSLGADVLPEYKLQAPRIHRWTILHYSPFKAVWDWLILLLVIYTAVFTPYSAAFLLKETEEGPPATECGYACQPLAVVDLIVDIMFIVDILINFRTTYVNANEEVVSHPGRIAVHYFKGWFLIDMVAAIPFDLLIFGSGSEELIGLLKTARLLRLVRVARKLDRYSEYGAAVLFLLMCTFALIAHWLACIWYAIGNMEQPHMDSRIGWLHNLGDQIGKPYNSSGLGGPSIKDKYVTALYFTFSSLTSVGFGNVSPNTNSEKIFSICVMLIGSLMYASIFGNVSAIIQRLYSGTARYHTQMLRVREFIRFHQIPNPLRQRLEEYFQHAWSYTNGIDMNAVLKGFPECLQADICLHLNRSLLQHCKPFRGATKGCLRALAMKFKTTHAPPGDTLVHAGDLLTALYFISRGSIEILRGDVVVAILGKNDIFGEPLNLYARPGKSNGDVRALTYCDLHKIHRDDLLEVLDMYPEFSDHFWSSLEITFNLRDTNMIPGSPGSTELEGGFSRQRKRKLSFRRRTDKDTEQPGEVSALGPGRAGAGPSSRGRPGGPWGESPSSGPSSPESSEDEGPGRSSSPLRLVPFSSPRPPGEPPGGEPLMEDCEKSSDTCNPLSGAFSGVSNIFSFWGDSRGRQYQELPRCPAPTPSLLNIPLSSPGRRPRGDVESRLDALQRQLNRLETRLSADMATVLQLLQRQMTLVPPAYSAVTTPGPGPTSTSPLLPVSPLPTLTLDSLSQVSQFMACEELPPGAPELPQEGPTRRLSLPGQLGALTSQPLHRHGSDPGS
Method in brief: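 Measured: Tl+ flux via fluorescence (480/540 nm) in hERG-expressing U2OS cells after 1 h dye loading at room temperature.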

[12] = Caspase-3/7 induction in HepG2 cells by small molecules, qHTS assay (AID 1346978); further: nearly all actives have a fitted effect of over 15% in size
Method in brief: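 Wild-type HepG2 cells, 2,000/well, settled 5 hr at 37 C and 5% CO2, then compound-treated for 17 hr; caspase-3/7 activity read by luminescent Caspase-Glo 3/7 after 30 min at room temperature.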

[13] = molecular target: Cytochrome P450 2C19 (Homo sapiens) (UniProt P33261); test: Cytochrome P450 Family 2 Subfamily C Member 19 (CYP2C19) small molecule antagonists: luciferase reporter qHTS assay (AID 1671197); further: nearly all actives have a fitted effect of over 65% in size; further: potency means the concentration at half of the fitted maximal effect
Chain of Cytochrome P450 2C19 (Homo sapiens) (P33261 whole entry, looked up): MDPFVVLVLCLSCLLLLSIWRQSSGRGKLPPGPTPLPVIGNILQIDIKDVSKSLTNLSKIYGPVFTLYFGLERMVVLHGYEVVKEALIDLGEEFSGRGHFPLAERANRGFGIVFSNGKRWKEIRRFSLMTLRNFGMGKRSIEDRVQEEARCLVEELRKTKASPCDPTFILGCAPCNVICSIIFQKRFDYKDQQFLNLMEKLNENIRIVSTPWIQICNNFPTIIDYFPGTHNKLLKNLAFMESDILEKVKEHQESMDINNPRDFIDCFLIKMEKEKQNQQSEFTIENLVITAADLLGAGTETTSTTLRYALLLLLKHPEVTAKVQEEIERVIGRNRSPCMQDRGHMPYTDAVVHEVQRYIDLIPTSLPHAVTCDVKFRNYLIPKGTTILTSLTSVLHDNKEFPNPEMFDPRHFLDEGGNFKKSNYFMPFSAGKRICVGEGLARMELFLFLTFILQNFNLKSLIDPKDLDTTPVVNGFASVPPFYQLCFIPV
Method in brief: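 First, compounds are pinned into enzyme-substrate mix and held 10 min at room temperature. Second, NADPH regeneration solution is added and plates incubate 1 h at 37C. Third, detection reagent is added and luminescence read after 20 min.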

[14] = molecular target: Cytochrome P450 2C9 (Homo sapiens) (UniProt P11712); test: Cytochrome P450 Family 2 Subfamily C Member 9 (CYP2C9) small molecule antagonists: luciferase reporter qHTS assay (AID 1671198); further: nearly all actives have a fitted effect of over 50% in size; further: potency means the concentration at half of the fitted maximal effect
Chain of Cytochrome P450 2C9 (Homo sapiens) (P11712 whole entry, looked up): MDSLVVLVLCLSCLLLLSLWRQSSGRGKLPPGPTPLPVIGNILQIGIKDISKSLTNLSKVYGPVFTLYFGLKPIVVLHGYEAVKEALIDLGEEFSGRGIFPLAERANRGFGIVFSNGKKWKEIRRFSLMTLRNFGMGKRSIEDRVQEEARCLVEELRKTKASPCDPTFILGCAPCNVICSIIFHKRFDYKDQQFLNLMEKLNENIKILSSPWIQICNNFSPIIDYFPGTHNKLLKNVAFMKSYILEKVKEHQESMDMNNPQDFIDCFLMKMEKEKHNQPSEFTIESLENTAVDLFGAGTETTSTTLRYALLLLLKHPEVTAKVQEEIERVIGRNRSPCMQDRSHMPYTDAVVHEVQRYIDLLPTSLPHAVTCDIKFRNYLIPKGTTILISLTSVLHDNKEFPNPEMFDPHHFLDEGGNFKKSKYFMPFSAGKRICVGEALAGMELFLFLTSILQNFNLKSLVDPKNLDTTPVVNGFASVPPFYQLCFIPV
Method in brief: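 P450-Glo proluciferin substrate with CYP2C9 enzyme; 10 min RT preincubation, then NADPH regeneration 1 h at 37C; luciferin detection reagent 20 min RT, luminescence in relative luminescence units.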

[15] = molecular target: Nuclear receptor subfamily 1 group I member 2 (Rattus norvegicus) (UniProt Q9R1A7); test: Rat pregnane X receptor (rPXR) activation by small molecules, qHTS assay (AID 1346983); details: rPXR luciferase reporter cells, One-Glo luminescence, 24 h; max activation: active compounds read high; further: nearly all actives have a fitted effect of over 20% in size
Chain of Nuclear receptor subfamily 1 group I member 2 (Rattus norvegicus) (Q9R1A7 whole entry, looked up): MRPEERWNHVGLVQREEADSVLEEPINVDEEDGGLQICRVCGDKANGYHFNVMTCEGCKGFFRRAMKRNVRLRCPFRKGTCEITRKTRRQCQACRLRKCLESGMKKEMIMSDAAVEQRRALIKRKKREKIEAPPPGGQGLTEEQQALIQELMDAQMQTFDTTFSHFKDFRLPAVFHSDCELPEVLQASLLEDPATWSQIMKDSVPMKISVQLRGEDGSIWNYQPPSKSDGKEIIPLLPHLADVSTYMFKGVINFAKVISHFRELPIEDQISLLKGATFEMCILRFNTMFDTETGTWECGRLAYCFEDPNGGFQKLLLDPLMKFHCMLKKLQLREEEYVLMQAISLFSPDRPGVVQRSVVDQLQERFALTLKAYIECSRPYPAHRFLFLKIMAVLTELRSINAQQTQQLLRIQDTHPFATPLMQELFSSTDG
Method in brief: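 Cell-based rPXR activation assay: rPXR cells, 2,000 per well, rested 5hr at 37 C, then exposed to compounds in DMSO for 24 hr at 37 C. Luciferase activity read by One-Glo luminescence after 30 min at room temperature.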

[16] = molecular target: Nuclear receptor subfamily 1 group I member 2 (Homo sapiens) (UniProt O75469); test: CYP3A4 induction through human pregnane X receptor (PXR) by small molecules, qHTS assay (AID 1346984); further: nearly all actives have a fitted effect of over 40% in size
Method in brief: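 Induction measured in HepG2-based DPX-2 cells co-expressing human PXR and a CYP3A4 promoter-driven luciferase. After a 24-hour compound exposure, cells received CYP3A4 luciferin substrate at 3uM final for 3 hours, and light output was then recorded.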

[17] = molecular target: Nuclear receptor subfamily 1 group I member 2 (Homo sapiens) (UniProt O75469); test: Human pregnane X receptor (PXR) activation by small molecules, qHTS assay (AID 1346985); further: nearly all actives have a fitted effect of over 40% in size
Method in brief: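 DPX-2 cells (HepG2 co-transfected with a PXR response element and a CYP3A4-promoter luciferase construct) were seeded at 2,000 per well, rested 5 hr at 37C, then exposed to DMSO-dissolved compounds for 24 hr. Activation was read as luciferase luminescence.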

[18] = molecular target: Cytochrome P450 2D6 (Homo sapiens) (UniProt P10635); test: Cytochrome P450 Family 2 Subfamily D Member 6 (CYP2D6) small molecule antagonists: luciferase reporter qHTS assay (AID 1671196); further: nearly all actives have a fitted effect of over 50% in size; further: potency means the concentration at half of the fitted maximal effect
Chain of Cytochrome P450 2D6 (Homo sapiens) (P10635 whole entry, looked up): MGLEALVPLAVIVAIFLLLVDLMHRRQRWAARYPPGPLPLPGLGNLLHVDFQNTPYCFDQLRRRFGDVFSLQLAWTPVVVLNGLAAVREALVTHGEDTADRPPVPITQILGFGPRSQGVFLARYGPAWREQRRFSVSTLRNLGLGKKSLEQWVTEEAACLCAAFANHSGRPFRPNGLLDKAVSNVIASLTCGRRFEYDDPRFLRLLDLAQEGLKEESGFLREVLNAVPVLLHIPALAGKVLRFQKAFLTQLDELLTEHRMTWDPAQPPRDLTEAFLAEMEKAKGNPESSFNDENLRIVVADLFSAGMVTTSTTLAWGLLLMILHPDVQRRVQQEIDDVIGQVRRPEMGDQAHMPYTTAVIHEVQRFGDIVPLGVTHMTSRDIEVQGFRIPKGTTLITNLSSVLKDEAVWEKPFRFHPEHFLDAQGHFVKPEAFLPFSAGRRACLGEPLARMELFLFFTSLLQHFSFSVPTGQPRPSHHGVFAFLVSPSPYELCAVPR
Method in brief: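 Test chemicals meet CYP2D6 plus proluciferin substrate (10 min, RT); NADPH regenerating solution then drives turnover for 1 h. Detection reagent halts the reaction; luminescence measured after 20 min.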

[19] = molecular target: Cytochrome P450 3A4 (Homo sapiens) (UniProt P08684); test: Cytochrome P450 Family 3 Subfamily A Member 4 (CYP3A4) small molecule antagonists: luciferase reporter qHTS assay (AID 1671201)
Chain of Cytochrome P450 3A4 (Homo sapiens) (P08684 whole entry, looked up): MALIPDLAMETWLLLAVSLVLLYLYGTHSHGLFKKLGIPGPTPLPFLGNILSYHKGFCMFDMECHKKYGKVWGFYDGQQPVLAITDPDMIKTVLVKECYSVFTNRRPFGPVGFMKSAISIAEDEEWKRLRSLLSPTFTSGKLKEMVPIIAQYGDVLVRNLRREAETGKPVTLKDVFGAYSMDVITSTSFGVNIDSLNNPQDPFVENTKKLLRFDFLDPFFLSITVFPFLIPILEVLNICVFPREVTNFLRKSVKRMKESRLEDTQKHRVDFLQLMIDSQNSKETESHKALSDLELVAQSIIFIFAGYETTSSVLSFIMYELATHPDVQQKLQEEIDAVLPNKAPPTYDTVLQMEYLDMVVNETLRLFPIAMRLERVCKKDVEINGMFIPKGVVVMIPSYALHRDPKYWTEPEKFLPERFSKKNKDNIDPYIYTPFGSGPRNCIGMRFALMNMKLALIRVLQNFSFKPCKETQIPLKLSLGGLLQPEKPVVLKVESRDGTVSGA
Method in brief: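 Setup: enzyme-substrate mix, compound pin transfer, 10 min RT. Reaction: NADPH regeneration solution, 1 h RT. Readout: detection reagent stops turnover, luminescence measured after 20 min, expressed in relative luminescence units.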
On the % scale 0 is the no-effect control and ±100 the full control effect.

CC(=O)/C=C/C=C1/C2CCC(C2)C1(C)C (stereo not drawn)
inactive: outcome [1] | outcome [2] | outcome [3] | Potency [4] | outcome [5] | Potency [6] | outcome [7] | outcome [8] | Potency [11]
active: Potency [9] 3.76 µM | Potency [10] 21.9 µM

Cc1ccc2cccnc2c1
inactive: outcome [1] | outcome [2] | outcome [3] | Potency [4] | outcome [5] | outcome [12] | Potency [6] | outcome [8] | Potency [9] | Potency [13] | Potency [14] | Potency [11]
active: Potency [10] 39.6 µM

CCOc1ccccc1OCCN[C@H](C)Cc1ccc(OC)c(S(N)(=O)=O)c1
active: Potency [9] 26.6 µM | Potency [11] 21.3 µM
inactive: outcome [1] | outcome [2] | outcome [3] | Potency [4] | outcome [5] | outcome [12] | Potency [6] | outcome [7] | max activation [15] -6.48% | outcome [16] | outcome [17] | Potency [13] | Potency [10]

CCC(C)c1nccnc1OC (stereo not drawn)
inactive: outcome [1] | outcome [2] | outcome [3] | Potency [4] | outcome [5] | outcome [12] | Potency [6] | Potency [9] | Potency [18] | Potency [13] | Potency [14] | Potency [11]

CCC(C)SSC(C)CC (stereo not drawn)
inactive: outcome [1] | outcome [2] | outcome [3] | Potency [4] | outcome [5] | outcome [12] | Potency [6] | outcome [8] | Potency [9] | Potency [13] | Potency [14] | Potency [11] | Potency [19]
active: Potency [18] 31.7 µM

COC(=O)c1ccc(NC(C)=O)cc1OC
active: Potency [10] 11.5 µM
inactive: outcome [1] | outcome [2] | outcome [3] | Potency [4] | outcome [5] | outcome [12] | Potency [6] | outcome [8] | Potency [9] | Potency [18] | Potency [14] | Potency [11] | Potency [19]

C/C=C(\C)C=O
active: Potency [10] 63.6 µM
inactive: outcome [1] | outcome [2] | outcome [3] | Potency [4] | outcome [5] | outcome [12] | Potency [6] | outcome [7] | Potency [9] | Potency [13] | Potency [14] | Potency [11] | Potency [19]

COC(=O)c1c(C)cc(O)c(C)c1O
active: Potency [9] 61.1 µM | Potency [18] 31.7 µM | Potency [13] 7.96 µM | Potency [10] 0.252 µM
inactive: outcome [1] | outcome [2] | outcome [3] | Potency [4] | outcome [5] | outcome [12] | outcome [7] | outcome [8] | Potency [11]

N#CC1(N)CCCCC1
inactive: outcome [1] | outcome [2] | outcome [3] | Potency [4] | outcome [5] | Potency [6] | outcome [7] | outcome [8] | Potency [9] | Potency [18] | Potency [13] | Potency [14] | Potency [10] | Potency [11] | Potency [19]

C=CCn1cc[n+](C)c1
inactive: outcome [1] | outcome [2] | outcome [3] | Potency [4] | outcome [5] | outcome [12] | Potency [6] | outcome [7] | Potency [9] | Potency [13] | Potency [14] | Potency [11] | Potency [19]

CO/N=C(\C(=O)O)c1csc(NC(=O)CCl)n1
inactive: outcome [1] | outcome [2] | outcome [3] | Potency [4] | outcome [5] | outcome [12] | Potency [6] | outcome [7] | Potency [9] | Potency [18] | Potency [13] | Potency [14] | Potency [10] | Potency [11] | Potency [19]

CCNC(=O)C(C)OC(=O)Nc1ccccc1 (stereo not drawn)
active: Potency [13] 79.6 µM | Potency [14] 35.6 µM | Potency [10] 35.6 µM
inactive: outcome [1] | outcome [2] | outcome [3] | Potency [4] | outcome [5] | outcome [12] | outcome [8] | Potency [9] | Potency [18] | Potency [11] | Potency [19]

CC(C)CC(O)Cc1ccccc1 (stereo not drawn)
active: Potency [13] 71 µM
inactive: outcome [1] | outcome [2] | outcome [3] | outcome [5] | outcome [12] | Potency [6] | outcome [7] | outcome [8] | Potency [9] | Potency [18] | Potency [11] | Potency [19]

CC(C)C(=O)Nc1cccc(C2CN3CCSC3=N2)c1 (stereo not drawn)
inactive: outcome [1] | outcome [2] | outcome [3] | outcome [5] | outcome [12] | Potency [6] | outcome [7] | outcome [8] | Potency [9] | Potency [13] | Potency [10] | Potency [11]

From PubChem BioAssay (Tox21)
